test system: TSSK3; settings: Compound Concentration (nM):1000
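Also: KINOMEscan scanMAX binding as percent activity remaining versus control; lower means stronger binding.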

SMILES	Percent Control [%]
NS(=O)(=O)c1ccc(N/N=C2\C(=O)Nc3ccc(Cl)cc32)cc1 [GW280670X]	100
COc1cccc(-c2c[nH]c3c(N/N=C/c4ccncc4)ncnc23)c1 [GW814408X]	98
COC(=O)Nc1nc2ccc(Oc3ccc(NC(=O)Nc4cc(C(F)(F)F)ccc4F)cc3)cc2s1.Cl [GW693917A]	82
COc1ccc2c(-c3ccnc(Nc4cccc(OC(F)(F)F)c4)n3)cnn2n1 [GW810372X]	86
NS(=O)(=O)c1ccc(N/N=C2\C(=O)Nc3ccc(-c4cnco4)cc32)cc1 [GW276655]	100
Cl.c1ccc(Cc2nc3ccc(Nc4ncnc5ccccc45)cc3[nH]2)cc1 [GR269666A]	100
C/C(Nc1ccc(S(N)(=O)=O)cc1)=C1/C(=O)Nc2ccccc21 [GW335962X]	75
COc1cc(N2CCN(C(C)C)CC2)ccc1Nc1nc(Nc2ccc(F)cc2C(=O)NC[C@@H](O)CO)c2cc[nH]c2n1 [GSK1392956A]	83
Nc1ncnc2occ(-c3ccc(NC(=O)Nc4cc(C(F)(F)F)ccc4F)cc3)c12 [GW770249X]	84
CC(C)COC(=O)c1ccc2c(c1)/C(=C/Nc1ccc(S(N)(=O)=O)cc1)C(=O)N2 [GW416981X]	100
Cl.O=C(Nc1ccc(Oc2ccc3[nH]c(NC(=O)c4ccccc4)nc3c2)cc1)Nc1cc(C(F)(F)F)ccc1F [GW709042A]	100
CCc1ccc(Oc2nccc(-c3c(-c4ccc(F)cc4)ncn3C3CCNCC3)n2)cc1 [SB-242719]	90
COc1cc(C)c(N(C)C(=O)CN(C)C)cc1Nc1nc(Nc2cccc(F)c2C(N)=O)c2cc[nH]c2n1 [GSK2219385]	100
NS(=O)(=O)c1ccc(Nc2ncc(-c3ccccc3)o2)cc1 [GW572399X]	100
CCS(=O)(=O)c1ccc(OC)c(Nc2ncc(-c3cccc(OC)c3)o2)c1 [GW580509X]	100
C[C@@H](Oc1cc(-n2cnc3ccc(OC4CCN(C)CC4)cc32)sc1C(N)=O)c1ccccc1Cl [GSK579289A]	100
COc1cc2ncn(-c3cc(O[C@H](C)c4ccccc4Cl)c(C(N)=O)s3)c2cc1OC [GSK237701A]	39
O=C1Nc2ccc(C(=O)c3ccco3)cc2C1=Cc1cc(Cl)c(O)c(Cl)c1 [GW406108X]	87
Cc1cc(O)cc(C)c1/C=C/c1cncc(C(N)=O)c1 [GW435821X]	100
COc1cc(/C=N/Nc2ncnc3[nH]ncc23)ccc1O [GW578748X]	100
COc1cc(C=NNc2ncnc3c2cnn3-c2ccccc2)ccc1O [GW513184X]	100
NS(=O)(=O)c1ccc(N/N=C2\C(=O)Nc3ccc(C(=O)NCCc4c[nH]cn4)cc32)cc1 [GW300660X]	100
Cl.O=C(Nc1ccc(Oc2ccc3[nH]c(NC(=O)c4ccco4)nc3c2)cc1)Nc1cc(C(F)(F)F)ccc1F [GW683134A]	100
CN(C)CCNC(=O)Nc1ccc(N(C)c2ccnc(Nc3ccc(CS(C)(=O)=O)cc3)n2)cc1.Cl [GW830900A]	83
CCn1c(-c2nonc2N)nc2c(C#CC(C)(C)O)nc(OCCNC)cc21.Cl [GSK949675]	14
NS(=O)(=O)c1ccc(N/N=C2\C(=O)Nc3ccc(C(=O)NCc4ccncc4)cc32)cc1 [GW300657X]	89
Cl.O=S1CCN(Cc2ccc(-c3ccc4ncnc(Nc5ccc(OCc6ccccc6)c(F)c5)c4c3)o2)CC1 [GW576924A]	100
Cl.O=C(O[C@H]1CN[C@H](C#Cc2cc3ncnc(Nc4ccc5c(cnn5Cc5ccccc5)c4)c3s2)C1)N1CCOCC1 [GSK200398A]	93
